About 79,000 compounds went through this panel and 15% of them were active in at least one assay; those are over-represented in the sample as a whole. Values without a mark were called inactive. Activity calls are given as the source filed them. Rule as the data show it: active = growth inhibition above about 70%; inactive = the rest.

The first experiment in a line: NCI Yeast Anticancer Drug Screen. Data for the sgs1 mgt1 strain (AID 161).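 Also: 0% = growth of cultures given vehicle only.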 The settings on record: S. cerevisiae sgs1 mgt1 strain, at 50.0 µM, stronger effect = higher value. An outline of the steps: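 Compounds are added to genetically altered yeast, and growth is compared with cultures given vehicle alone to give percent inhibition.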
For the compound `CC(NC(=O)C(=O)c1ccccc1)c1ccccc1` (stereo not given), the growth inhibition is -13.6%.

Turning to `CC12CC3C(CC1O2)C3(C)C` (stereo not given), the growth inhibition was -32.8%.

In the case of `CCOC(=O)c1ccc(N=C(N)N)cc1`, the growth inhibition is 19.8%.

For the compound `C=C1C2CCC3(CCC4C5(C)CCCC4(CN(C(C)=O)C5)C3C2)C1O` (stereo not given), the growth inhibition was 10.3%.

On to `CC(=O)NNc1nc(C)c(C(/C=C/c2ccccc2O)=N/N=C(N)N)s1`, for which the growth inhibition is -21.4%.

Take `CCCCC(=O)C(CC)(c1ccccc1)N(C)C` (stereo not given): the growth inhibition was -9.4%.

For the compound `c1ccc2c(c1)ccc1c2c[n+](CCCCCCCC[n+]2cc3c4ccccc4ccc3c3ccccc32)c2ccccc12`, the growth inhibition is 87.5% (active).

For the compound `NC(CCC(F)(F)F)C(=O)O` (stereo not given), the growth inhibition is 7.2%.

On to `C/C(CC(O)(C(F)(F)Cl)C(F)(F)Cl)=N\Nc1ccccc1`, for which the growth inhibition was 6.55%.

Regarding `Cc1cc(Br)c[nH]c1=O`, the growth inhibition was -3.65%.

For `CN1CC2=C(NC(=S)NC2c2ccccc2Cl)/C(=C/c2ccccc2Cl)C1` (stereo not given), the growth inhibition was 37.6%.

As for `CCC(=O)c1c(O)cc(O)cc1O`, the growth inhibition is 13.7%.

Regarding `CCCCOC(OCCCC)C(OCCCC)OCCCC`, the growth inhibition is 19.8%.

Turning to `CC(C)C1CCC2(C)C(CCC3C4(C)CCCC32OC4)C1` (stereo not given), the growth inhibition is 0.75%.

As to `CC(OC(C)C(N)=O)C(N)=O` (stereo not given), the growth inhibition was -5.8%.

Regarding `CCC1c2ccccc2[C@H]2C(c3ccccc3)=NN(c3ccccc3)[C@H]2N1CC` (stereo not given in full), the growth inhibition is -0.7%.

With `Cc1ccccc1Nc1nc2ccccc2nc1NS(=O)(=O)c1ccccc1`, the growth inhibition was 5.85%.

`COc1ccc(S(=O)(=O)N/N=C/C(=O)OCOC(=O)C(C)(C)C)cc1`: the growth inhibition was -5.1%.

`O=C(Cn1c2c(c3ccccc31)CCCC2)N1CCCC1`: the growth inhibition was 0.05%.

In the case of `O=[N+]([O-])c1cc(Br)ccc1N1CCCCC1`, the growth inhibition is 2.25%.

Take `COCc1cc(=O)c(OC)cn1CCO`: the growth inhibition was -25.9%.

Take `CCn1c(C)cc(=NC(=O)c2ccccc2O)n1-c1ccccc1`: the growth inhibition is 25.6%.

`CC(C)c1ccc(O)c(Cc2cc(C(C)C)cc(Cc3cc(C(C)C)ccc3O)c2O)c1`: the growth inhibition is -10.2%.

Consider `O=C(CBr)OCCC1CCCCC1`, for which the growth inhibition is 47.9%.

Take `C=CCOC(=O)C1CC=CCC1C(=O)OCC=C` (stereo not given): the growth inhibition is -17.9%.

Turning to `CC(=O)Nc1ccc(Sc2ccc(NC(C)=O)cc2O)c(O)c1`, the growth inhibition is 32%.

Consider `CC1(C)OC2C(C3N(c4ccccc4)CCN3c3ccccc3)OC(n3ccc(=O)[nH]c3=O)C2O1` (stereo not given), for which the growth inhibition was -8.35%.

With `CCOC(=O)CCCN1CCC=C(C#N)C1`, the growth inhibition is 6.7%.

For the compound `COC(=O)C(Cc1nc2ccccc2[nH]c1=O)C(NO)C(=O)Nc1c(Cl)cc([N+](=O)[O-])cc1Cl` (stereo not given), the growth inhibition is 36.6%.

For `CC12CC(=O)OC(Cc3ccccc31)O2` (stereo not given), the growth inhibition is -51.7%.

As to `CC(C)CCC[C@@H](C)[C@H]1CC[C@H]2[C@@H]3CC[C@H]4OC(=O)CC[C@]4(C)[C@H]3CC[C@]12C`, the growth inhibition is -30.4%.

Take `Cn1ccc(=O)c2ccccc21`: the growth inhibition was -8.55%.

Take `COc1c(C)c2c(c(C)c1Cl)Oc1c(C=O)c(O)c(Cl)c(C)c1C(=O)O2`: the growth inhibition was 44.9%.

On to `CN1N=C(c2ccccc2)C(C(c2ccccc2[N+](=O)[O-])C2C(=O)N(C)N=C2c2ccccc2)C1=O` (stereo not given), for which the growth inhibition was 8.5%.

In the case of `CNC(=O)CCC(NC(=O)OC(C)(C)C)C(=O)NC(Cc1ccc(NC(=O)CCCCC(C)=O)cc1)C(=O)NCC(=O)NC` (stereo not given), the growth inhibition was -0.25%.

Regarding `CC1(C(=O)Sc2ccccc2)OC1(C)c1ccccc1` (stereo not given), the growth inhibition is 4.85%.

Consider `O=P(NC1CCCCC1)(NC1CCCCC1)NC1CCCCC1`, for which the growth inhibition is -0.75%.

As for `N#Cc1cc(N2CCCCC2)ccc1[N+](=O)[O-]`, the growth inhibition is -6.2%.

On to `O=C1CSc2ccncc2N1`, for which the growth inhibition was 13.5%.

As for `COc1ccc2nc3ccccc3c(NCCCN(C)C)c2c1[N+](=O)[O-]`, the growth inhibition was 12.9%.

Another experiment can be described thus: NCI Yeast Anticancer Drug Screen. Data for the cln2 rad14 strain (AID 165).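 Also: 0% = growth equal to vehicle treated cultures.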 The conditions noted are these: S. cerevisiae cln2 rad14 strain, at 50.0 µM, stronger effect = higher value. An outline of the steps: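 Growth inhibition, relative to vehicle-treated controls, is the read-out. The test organism is a yeast strain with defined genetic alterations, cln2 rad14.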
For the compound `CC(NC(=O)C(=O)c1ccccc1)c1ccccc1` (stereo not given), the growth inhibition is 20.1%.

Regarding `CC12CC3C(CC1O2)C3(C)C` (stereo not given), the growth inhibition was 2.5%.

Consider `CCOC(=O)c1ccc(N=C(N)N)cc1`, for which the growth inhibition was 11%.

Consider `C=C1C2CCC3(CCC4C5(C)CCCC4(CN(C(C)=O)C5)C3C2)C1O` (stereo not given), for which the growth inhibition is 1.4%.

Turning to `CC(=O)NNc1nc(C)c(C(/C=C/c2ccccc2O)=N/N=C(N)N)s1`, the growth inhibition was -7.1%.

As to `CCCCC(=O)C(CC)(c1ccccc1)N(C)C` (stereo not given), the growth inhibition is -21.2%.

As for `c1ccc2c(c1)ccc1c2c[n+](CCCCCCCC[n+]2cc3c4ccccc4ccc3c3ccccc32)c2ccccc12`, the growth inhibition was 86.2% (active).

Take `NC(CCC(F)(F)F)C(=O)O` (stereo not given): the growth inhibition was 18.6%.

Take `C/C(CC(O)(C(F)(F)Cl)C(F)(F)Cl)=N\Nc1ccccc1`: the growth inhibition is 28.1%.

As to `Cc1cc(Br)c[nH]c1=O`, the growth inhibition was -20.2%.

On to `CN1CC2=C(NC(=S)NC2c2ccccc2Cl)/C(=C/c2ccccc2Cl)C1` (stereo not given), for which the growth inhibition was 10.6%.

For the compound `CCC(=O)c1c(O)cc(O)cc1O`, the growth inhibition was -22.6%.

For `CCCCOC(OCCCC)C(OCCCC)OCCCC`, the growth inhibition is -0.4%.

As to `CC(C)C1CCC2(C)C(CCC3C4(C)CCCC32OC4)C1` (stereo not given), the growth inhibition is -25.1%.

With `CC(OC(C)C(N)=O)C(N)=O` (stereo not given), the growth inhibition was -3.05%.

On to `CCC1c2ccccc2[C@H]2C(c3ccccc3)=NN(c3ccccc3)[C@H]2N1CC` (stereo not given in full), for which the growth inhibition was -2.9%.

As to `Cc1ccccc1Nc1nc2ccccc2nc1NS(=O)(=O)c1ccccc1`, the growth inhibition was -0.8%.

For `COc1ccc(S(=O)(=O)N/N=C/C(=O)OCOC(=O)C(C)(C)C)cc1`, the growth inhibition was 8.55%.

For `O=C(Cn1c2c(c3ccccc31)CCCC2)N1CCCC1`, the growth inhibition is 2.75%.

Take `O=[N+]([O-])c1cc(Br)ccc1N1CCCCC1`: the growth inhibition is -18.1%.

Turning to `COCc1cc(=O)c(OC)cn1CCO`, the growth inhibition is -63.1%.

For the compound `CCn1c(C)cc(=NC(=O)c2ccccc2O)n1-c1ccccc1`, the growth inhibition is 11.5%.

Turning to `CC(C)c1ccc(O)c(Cc2cc(C(C)C)cc(Cc3cc(C(C)C)ccc3O)c2O)c1`, the growth inhibition is 4.6%.

For `O=C(CBr)OCCC1CCCCC1`, the growth inhibition is -36.5%.

With `C=CCOC(=O)C1CC=CCC1C(=O)OCC=C` (stereo not given), the growth inhibition was -15.2%.

`CC(=O)Nc1ccc(Sc2ccc(NC(C)=O)cc2O)c(O)c1`: the growth inhibition is -31.4%.

Regarding `CC1(C)OC2C(C3N(c4ccccc4)CCN3c3ccccc3)OC(n3ccc(=O)[nH]c3=O)C2O1` (stereo not given), the growth inhibition is 14.1%.

Regarding `CCOC(=O)CCCN1CCC=C(C#N)C1`, the growth inhibition is -7.7%.

For the compound `COC(=O)C(Cc1nc2ccccc2[nH]c1=O)C(NO)C(=O)Nc1c(Cl)cc([N+](=O)[O-])cc1Cl` (stereo not given), the growth inhibition is 10.2%.

Take `CC12CC(=O)OC(Cc3ccccc31)O2` (stereo not given): the growth inhibition is -1.25%.

As to `CC(C)CCC[C@@H](C)[C@H]1CC[C@H]2[C@@H]3CC[C@H]4OC(=O)CC[C@]4(C)[C@H]3CC[C@]12C`, the growth inhibition was -2.2%.

Take `Cn1ccc(=O)c2ccccc21`: the growth inhibition is 3.45%.

For `COc1c(C)c2c(c(C)c1Cl)Oc1c(C=O)c(O)c(Cl)c(C)c1C(=O)O2`, the growth inhibition is 23.6%.

As for `CN1N=C(c2ccccc2)C(C(c2ccccc2[N+](=O)[O-])C2C(=O)N(C)N=C2c2ccccc2)C1=O` (stereo not given), the growth inhibition is 3.4%.

For the compound `CNC(=O)CCC(NC(=O)OC(C)(C)C)C(=O)NC(Cc1ccc(NC(=O)CCCCC(C)=O)cc1)C(=O)NCC(=O)NC` (stereo not given), the growth inhibition is 9.8%.

Consider `CC1(C(=O)Sc2ccccc2)OC1(C)c1ccccc1` (stereo not given), for which the growth inhibition was -28.1%.

With `O=P(NC1CCCCC1)(NC1CCCCC1)NC1CCCCC1`, the growth inhibition is 12.1%.

On to `N#Cc1cc(N2CCCCC2)ccc1[N+](=O)[O-]`, for which the growth inhibition was -18.1%.

Regarding `O=C1CSc2ccncc2N1`, the growth inhibition is 11.4%.

In the case of `COc1ccc2nc3ccccc3c(NCCCN(C)C)c2c1[N+](=O)[O-]`, the growth inhibition was -22.2%.

Values taken from PubChem BioAssay (NCI).
